Tau FP inhib: blocks human tau fibril formation measured by polarization | K18 P301L tau heparin fibrillization, Alexa594 FP, 6 h | 280,000 compounds, 0.39% hits | Potency, µM (top dose mostly 57.7 µM), for the others: top-dose activity, negative = inhibition, usual class: inhibitors | P10636; note: nearly all actives have a fitted effect of over 55% in size
Target sequence (P10636 561-689 P618L limits assumed): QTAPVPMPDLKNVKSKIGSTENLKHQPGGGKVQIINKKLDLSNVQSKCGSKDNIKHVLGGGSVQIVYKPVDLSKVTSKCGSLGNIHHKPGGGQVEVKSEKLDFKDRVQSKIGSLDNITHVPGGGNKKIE
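Recombinant K18 P301L […], labeled with Alexa 594 at 0.24 uM over 15 uM unlabeled; heparin inducer 20 uM final; 37 C, 6 hr; FP endpoint.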
VDR inh: blocks the human vitamin D receptor. VDR-SRC2-3 peptide fluorescence polarization, 2 h. Potency, µM, without a hit: max response, negative = inhibition, usual class: inhibitors. 400,000 compounds, 0.93% hits. AID 504847
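Compounds are added to VDR with labelled SRC2-3 coactivator peptide and held 2 h at room temperature. Inhibition of the VDR–peptide interaction is then read as a change in fluorescence polarization.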
Tau fluor counter: counter-screen for tau fibril formation inhibitors; tau K18 P301L Alexa594 fluorescence, heparin fibrillization; Potency, µM (highest dose often 57.7 µM), without a hit: top-dose activity change, negative = decrease; 280,000 compounds, 0.93% hits; AID 1463; note: nearly all actives have a fitted effect of over 55% in size
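Human tau K18 P301L (15 uM unlabeled, 0.24 uM Alexa 594-labeled) in 100 mM sodium acetate pH 7 with 20 uM heparin, 6 hr at 37 C. ThT 30 uM added, 1 hr ambient; Alexa 594 FP and total fluorescence read at 555/632 nm.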
PLK1 PBD block: blocks phosphopeptide binding to human PLK1 polo-box domain | P53350 | Plk1 PBD binding of FITC phosphopeptide, fluorescence polarization | Potency, µM, for inactives: max response, negative = inhibition, hits mostly inhibitors | 360,000 compounds, 2.8% hits | AID 720504; note: series mostly up to about 57 µM; nearly all actives have a fitted effect of over 65% in size
Target sequence (P53350 whole entry, looked up, the tested form may be a part): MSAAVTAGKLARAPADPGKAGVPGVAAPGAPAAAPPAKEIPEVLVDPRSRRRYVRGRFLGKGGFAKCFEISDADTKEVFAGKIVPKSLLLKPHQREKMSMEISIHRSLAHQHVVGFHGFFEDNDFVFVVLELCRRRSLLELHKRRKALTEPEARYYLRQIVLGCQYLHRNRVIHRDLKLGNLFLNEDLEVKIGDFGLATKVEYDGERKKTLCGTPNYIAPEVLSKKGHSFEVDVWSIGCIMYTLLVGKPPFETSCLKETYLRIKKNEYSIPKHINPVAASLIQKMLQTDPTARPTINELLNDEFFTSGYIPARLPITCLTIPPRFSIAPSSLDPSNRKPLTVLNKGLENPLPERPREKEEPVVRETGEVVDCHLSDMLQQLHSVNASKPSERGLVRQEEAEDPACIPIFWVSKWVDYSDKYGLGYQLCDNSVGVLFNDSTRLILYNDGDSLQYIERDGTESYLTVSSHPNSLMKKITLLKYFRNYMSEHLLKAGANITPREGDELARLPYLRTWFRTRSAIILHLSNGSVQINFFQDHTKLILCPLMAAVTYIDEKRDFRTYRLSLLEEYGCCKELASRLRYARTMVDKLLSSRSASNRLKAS
Tau ThT inhib: inhibitors of human tau fibril formation, thioflavin T binding. recombinant tau K18 P301L, heparin-induced fibrillization, ThT fluorescence. Potency, µM (doses to about 57.4 µM), for inactives: at the top dose activity, negative = inhibition, hits mostly inhibitors. 270,000 compounds, 2.1% hits. AID 1460; note: nearly all actives have a fitted effect of over 55% in size
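ThT emission at 510 nm, taken 1 hr after adding 30 uM dye, quantifies aggregates formed when 20 uM heparin acts on human tau K18 P301L for 6 hr at 37 C.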
Sfp inh: inhibitors of Bacillus subtilis Sfp phosphopantetheinyl transferase. AID 1490. Biochemical Sfp PPTase activity, qHTS. Q9F4F7. Potency, µM, for the others: largest response in the series, negative = inhibition, hits mostly inhibitors. 310,000 compounds, 3.5% hits;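 note: the enzyme is Sfp with the accession as filed and its product quenches rhodamine fluorescence; 0% = enzyme reaction without inhibitor and -100% = no enzyme wells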
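After 15 min at room temperature with compound, 15 nM Sfp received 5 uM rhodamine-CoA plus 12.5 uM BHQ-2-ybbR (50 mM Hepes pH 7.6, 10 mM MgCl2). Rate came from the fluorescence difference over 30 min, ex 525/em 598 nm.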
An asterisk follows results filed as active; ? = inconclusive; . = not tested or not shown; [ ] = another dose, or the depositor's remark. The list is not random: actives were taken first. Their share in the collection is about 6%. Calls come from the whole dose curve; as a rule, active = well fitted curve in the direction sought with a large enough effect; inconclusive = small, poorly fitted or top-dose-only effect, or another doubt; inactive = no such curve, though single readings can be large; an effect the other way counts as inactive or inconclusive. Unless noted, % is set by controls: 0 for no effect and ±100 for the full control effect; potency is the fitted concentration of half-maximal effect.

SMILES	Tau FP inhib	VDR inh	Tau fluor counter	PLK1 PBD block	Tau ThT inhib	Sfp inh
COc1ccc(C(=O)/C=C/c2ccc(N3CCCCC3)c([N+](=O)[O-])c2)cc1	11.6%	?	?	-2.7%	7.94µM*	15.1%
COc1ccc(-c2noc(CN3CCN(C(=O)c4cccs4)CC3)n2)c(OC)c1OC	.	-18.5%	.	21.2µM*	.	5.1%
Cc1ccc(NC(=O)COc2cccc(/C=C3\SC(=S)N(CCC(=O)O)C3=O)c2)cc1Cl	-1.2%	?	-12.7%	18.9µM*	12.6µM*	-18.9%
COCCNC(=O)/C(C#N)=C/c1cccs1	-0.8%	3.6%	-2.6%	25.0%	-10.6%	0.4%
CC(OC(=O)c1cc(=O)[nH]c2ccccc12)C(=O)N1C(C)CCCC1C (stereo not given)	.	-13.3%	.	-0.7%	.	.
O=C1c2ccccc2-c2onc3ccc(NCCCn4ccnc4)c1c23	20µM*	-25.2%	?	1.5µM*	11.2µM*	-1.3%
CSc1nccn1C(=O)c1ccccc1[N+](=O)[O-]	.	?	.	?	.	39.8µM*
O=C(O)[C@@H]1CSCN1	.	12.7%	.	.	.	56.2µM*
CCOc1ccc(NC(=O)Cn2c(=O)n(Cc3ccco3)c(=O)c3ccc(C(=O)NC4CCCC4)cc32)cc1	15.8µM*	-1.1%	?	.	2.4%	.
CCNC(=S)N/N=C(\C)c1ccco1	4.1%	8.7%	1.6%	-29.1%	-1.8%	56.2µM*
Cc1ccc(Nc2c(-c3c[nH]c4ccccc34)nc3ccccn23)cc1	-3.7%	-4.2%	8.91µM*[quencher]	.	?	.
Cc1ccc(S(=O)(=O)N2CCCC(c3nc4c(nnn4Cc4ccc(OC(F)(F)F)cc4)c(=O)[nH]3)C2)cc1 (stereo not given)	-10.9%	4.3%	-5.6%	.	10.6%	.
O=C(NCc1ccco1)c1ccc2sc([C@H]3C[C@H](O)[C@@H](CO)O3)nc2c1	.	.	.	-10.9%	.	.
CN(C(=O)c1ccc(Br)o1)C1CCCCC1	.	-7.2%	.	-2.1%	.	26.7%
COc1ccc(OC)c(C2CC(c3c(-c4ccccc4)c4cc(Cl)ccc4[nH]c3=O)=NN2S(C)(=O)=O)c1 (stereo not given)	-11.8%	7.4%	?	11.8%	-5.8%	44.7µM*
CN(C)CCCNC(=O)N1c2ccccc2C=Cc2ccccc21	.	?	.	26.7µM*	.	9.6%
c1ccc2c(c1)Cc1cc3cc4c(cc3nc1-2)OCO4	12.2%	.	?	.	3.16µM*	-16.8%
N#CC1=C(S)N(c2ccccc2)C2(CCCCC2)NC1=O	?	35.5µM*	-19.1%	-1.6%	?	28.2µM*
CC1(C)CC(=O)c2cc(C(=O)Nc3ccc(Br)cc3)c(=O)[nH]c2C1	-0.4%	22.0%	-4.6%	.	-1.0%	.
COc1ccc(-c2cc(C(F)(F)F)nc(SCC(=O)NCc3ccco3)n2)cc1OC	2.7%	-1.0%	3.8%	-15.3%	9.6%	-8.4%
COc1ccccc1N1CCN(C(CNC(=O)C(=O)NCc2ccc(F)cc2)c2cccnc2)CC1 (stereo not given)	9.6%	11.6%	-10.9%	.	?	.
CCOc1ccc(C2C(C(=O)Nc3ccccc3OC)=C(C)Nc3c(C(=O)Nc4cccc(C)c4)cnn32)cc1 (stereo not given)	?	14.5%	-20.9%	.	-0.3%	.
CCC(CC)=NNc1ccc(S(N)(=O)=O)cc1[N+](=O)[O-]	-3.0%	-14.8%	-21.4%	-13.9%	?	-1.9%
Cc1ccc(N/C=C/C(=O)c2cccs2)cc1C	-8.7%	9.7%	-29.3%	-6.6%	?	50.1µM*
CCCCCCCOC(=O)C[N+](C)(C)CCOC1CC2CCC1(C)C2(C)C (stereo not given)	-0.4%	-27.7%	1.9%	-10.4%	?	50.1µM*
SMILES	Tau FP inhib	VDR inh	Tau fluor counter	PLK1 PBD block	Tau ThT inhib	Sfp inh
Cc1[nH]n(-c2ccccc2)c(=O)c1C(C[N+](=O)[O-])c1ccc(Cl)cc1 (stereo not given)	8.9%	?	-15.8%	11.9µM*	?	-5.7%
Cc1cc(C)nc(N/N=C/C2=C(N3CCOCC3)C(=C\c3ccc(Cl)cc3)/CC2)n1	-8.9%	?	-11.7%	?	11.2µM*	-28.5%
Cc1ccc(-c2nc(NC(=O)CSc3ncn[nH]3)ns2)cc1	-3.0%	14.1µM*	-8.0%	7.52µM*	.	22.3%
CSc1ccc(CCNC(=O)C(C)n2nc(C)c3c(C)n(-c4ccccc4)nc3c2=O)cc1 (stereo not given)	7.3%	15.8%	2.2%	.	?	.
CCOc1ccccc1C(=O)N(Cc1ccc(C)o1)C1CCS(=O)(=O)C1 (stereo not given)	.	?	.	18.9µM*	.	-2.2%
Cn1c(=O)c2c([nH]c(=O)n2Cc2ccc(Cl)cc2Cl)n(C)c1=O	0.0%	-10.6%	-16.3%	.	-12.0%	.
Cc1ccc(F)c(C2C3C=CCCC3(C)C(=O)N2Cc2ccccc2)c1 (stereo not given)	.	-15.4%	.	.	.	28.2µM*
COc1ccc(CN2CCN(C(=O)c3cccs3)CC2)cc1Br	0.9%	15.1%	-0.3%	-0.9%	-1.2%	?
CCc1ccc(Nc2n[n+](-c3ccccc3)c(-c3c(Cl)cccc3Cl)s2)cc1	.	?	.	-19.4%	.	70.8µM*
CCN(CC)C(=O)C(=O)c1c(-c2ccccc2)[nH]c2ccccc12	14.8%	12.5%	5.8%	1.5%	7.9%	27.0%
N#Cc1c(C(F)(F)F)cc(-c2ccccc2)nc1SCC(=O)Nc1sc2c(c1C#N)CCC2	2.4%	-3.6%	-5.4%	29.9µM*	-5.3%	-0.1%
O=C(/C=C/c1ccc(Cl)cc1Cl)Nc1cccc(S(=O)(=O)NC2=NCCC2)c1	?	?	?	16.8µM*	11.8%	12.8%
NS(=O)(=O)c1cccc(NC(=O)COC(=O)CC2CC3CCC2C3)c1 (stereo not given)	-4.8%	2.3%	-10.6%	3.1%	-0.1%	18.5%
CNC(=S)NNS(=O)(=O)c1ccc(OC)cc1OC	2.6%	-1.5%	-3.1%	-3.7%	4.2%	25.1µM*
Cc1cccc(OCC(=O)Nc2c(C(=O)N3CCN(c4ccccc4F)CC3)oc3ccccc23)c1	-1.4%	9.3%	-9.1%	.	-10.7%	.
Cc1ccc(NC(=O)c2ncn(CCCNCC(C)c3ccccc3)n2)cc1C (stereo not given)	.	-17.1%	.	-6.2%	.	.
COc1ccccc1N=CC1=C(O)CC(c2ccccc2)CC1=O (stereo not given)	7.9%	-12.5%	-7.7%	-2.5%	-13.7%	9.0%

Screening data as filed in PubChem BioAssay.
